The nature of assay [1]: qHTS assay for small molecule agonists of the p53 signaling pathway (AID 651631; calls by dose curve; also: nearly all actives have a fitted effect of over 15% in size). An outline of the steps:
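Agonist mode screen using a stably integrated beta-lactamase gene under p53 response elements in HCT-116 cells. Compound exposure lasts 16 h at 37 °C; fluorescence intensity is measured following 2 h FRET substrate loading.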

Assay [2] is described as follows: qHTS assay for small molecule agonists of the p53 signaling pathway - cell viability (AID 651633; calls by dose curve;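 also: p53RE-bla HCT reporter cells with a stable beta-lactamase p53 reporter; series mostly up to about 83 µM; nearly all actives have a fitted effect of over 30% in size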). An outline of the steps: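 p53RE-bla cells were treated with compound for 16 hours at 37 C. Cytotoxicity was then measured as CellTiter-Glo luminescence after 30 min at room temperature.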
In general terms: qHTS replaces the single test concentration by a dilution series.

Assay [3] can be described thus: qHTS assay for small molecules that induce genotoxicity in human embryonic kidney cells expressing luciferase-tagged ATAD5 - cell viability (AID 651634; calls by dose curve; also: nearly all actives have a fitted effect of over 25% in size; also: potency is read from the fitted curve at half-maximal effect). An outline of the steps:
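Here HEK293T cells with the ATAD5 luciferase reporter are incubated with test compounds for 15.5 hr, and cytotoxicity is then gauged by measuring protease activity in live cells using fluorescence.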

The nature of assay [4]: qHTS assay for small molecule disruptors of the mitochondrial membrane potential - cell viability (AID 720634; calls by dose curve;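 also: human HepG2 liver cancer cells; series mostly up to about 83 µM; nearly all actives have a fitted effect of over 20% in size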). An outline of the steps:
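Viability of HepG2 cells is scored from ATP content by luminescence; cells are exposed to compound for 1 hr at 37 C and 5% CO2, then dosed with m-MPI dye before the CellTiter-Glo reagent.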

The nature of assay [5]: qHTS assay for small molecule disruptors of the mitochondrial membrane potential (AID 720635). An outline of the steps:
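HepG2 cells exposed to compound 1 hr at 37C, then Mito-MPS dye 30 min. Ratio read of aggregate (540/590 nm) versus monomer (490/535 nm) fluorescence.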

Assay [6] in a line: qHTS assay to test for compound auto fluorescence at 590 nm (red) in HepG2 cells (AID 720674). An outline of the steps: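 Fluorescence at 590 nm emission following 540 nm excitation was recorded from HepG2 wells one hour after compound transfer, with DMSO-only wells as vehicle and Rose Bengal sodium equivalency as the scale.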
Assay [7] in a line: qHTS assay to test for compound auto fluorescence at 535 nm (green) in HepG2 cells (AID 720675).
The nature of assay [8]: qHTS assay to test for compound auto fluorescence at 460 nm (blue) in HEK293 cells (AID 720678). Summed up: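 Triamterene serves as the blue fluorophore standard. Compound signal at 405/460 nm is read in HEK293 wells (2,000 cells, 10% dialyzed FBS) after overnight treatment at 37C.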
The nature of assay [9]: qHTS assay to test for compound auto fluorescence at 535 nm (green) in HEK293 cells (AID 720680).
Assay [10] in a line: qHTS assay to test for compound auto fluorescence at 460 nm (blue) in HEK293 cell free culture (AID 720681). An outline of the steps:
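Compounds were added to cell-free DMEM with 10% FBS and fluorescence read directly. The blue channel used 405 nm excitation and 460 nm emission, with triamterene as the reference fluorophore.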

Assay [11] in a line: qHTS assay to test for compound auto fluorescence at 535 nm (green) in HEK293 cell free culture (AID 720682). Summed up:
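No cells present: wells hold DMEM supplemented with 10% FBS, into which compound or vehicle is pinned. Green emission is then recorded (485 nm excitation, 535 nm emission) and scaled to fluorescein.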

Assay [12] in a line: qHTS assay to test for compound auto fluorescence at 590 nm (red) in HEK293 cell free culture (AID 720683). Summed up:
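Cell-free wells of DMEM with 10% FBS received compound, and intrinsic fluorescence was read at excitation/emission 540/590 nm. Values expressed as equivalence to Rose Bengal sodium.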

A short description of assay [13]: qHTS assay to test for compound auto fluorescence at 535 nm (green) in HepG2 cell free culture (AID 720686).
The target in assay [14] is Glucocorticoid receptor (Homo sapiens) (UniProt P04150). Nature of the assay: qHTS assay to identify small molecule agonists of the glucocorticoid receptor (GR) signaling pathway (AID 720691; active = well fitted activation curve with a large enough effect in the signal ratio in the repeat runs, not every such curve was filed as active; the % refers to the signal ratio). Summed up: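 Compounds in DMSO, alongside positive controls, were added to GR-bla HeLa reporter cells and incubated 18 h at 37 C; GRE-driven beta-lactamase was detected by fluorescence after 2 h with FRET substrate at room temperature.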
Glucocorticoid receptor (Homo sapiens), sequence (P04150 whole entry, looked up): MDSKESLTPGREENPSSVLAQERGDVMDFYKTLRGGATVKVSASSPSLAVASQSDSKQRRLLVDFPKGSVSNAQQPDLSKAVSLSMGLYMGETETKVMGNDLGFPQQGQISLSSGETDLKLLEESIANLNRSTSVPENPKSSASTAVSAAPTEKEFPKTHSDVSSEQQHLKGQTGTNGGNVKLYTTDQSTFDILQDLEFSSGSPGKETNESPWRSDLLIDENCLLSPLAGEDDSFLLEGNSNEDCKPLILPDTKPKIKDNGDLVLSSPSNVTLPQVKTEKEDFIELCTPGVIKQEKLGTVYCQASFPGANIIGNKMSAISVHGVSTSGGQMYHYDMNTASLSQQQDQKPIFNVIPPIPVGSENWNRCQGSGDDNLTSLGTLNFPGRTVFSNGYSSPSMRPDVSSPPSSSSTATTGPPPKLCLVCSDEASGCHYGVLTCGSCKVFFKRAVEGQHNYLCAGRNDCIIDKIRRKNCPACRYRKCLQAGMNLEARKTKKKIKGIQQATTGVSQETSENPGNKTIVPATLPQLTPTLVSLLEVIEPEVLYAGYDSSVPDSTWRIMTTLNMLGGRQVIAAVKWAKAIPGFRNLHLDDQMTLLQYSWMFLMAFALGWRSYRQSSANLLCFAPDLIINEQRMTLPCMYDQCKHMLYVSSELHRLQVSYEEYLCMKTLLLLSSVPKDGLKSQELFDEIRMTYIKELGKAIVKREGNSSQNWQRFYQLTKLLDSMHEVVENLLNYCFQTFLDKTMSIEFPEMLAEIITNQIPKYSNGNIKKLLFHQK

Assay [15] has the same target. Nature of the assay: qHTS assay to identify small molecule antagonists of the glucocorticoid receptor (GR) signaling pathway (AID 720692; active = well fitted inhibition curve with a large enough effect in the signal ratio in the repeat runs, not every such curve was filed as active; the % refers to the signal ratio). An outline of the steps:
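In a 1536-well cell format, compounds were added 4 h after seeding GR-bla HeLa cells, together with dexamethasone at 5 nM final; reporter activity was measured by FRET-substrate fluorescence following 18 h at 37 C.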

Assay [16] can be described thus: qHTS assay to test for compound auto fluorescence at 590 nm (red) in HEK293 cells (AID 720679). Summed up:
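We plated HEK293 cells in 10% dialyzed FBS medium, let them adhere for 4-5 hr, then added 23 nL compound. Overnight at 37C and 5% CO2 preceded fluorescence measurement at 540/590nm.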

Assay [17] in a line: qHTS assay to test for compound auto fluorescence at 590 nm (red) in HepG2 cell free culture (AID 720684). Summed up: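 Rose Bengal sodium served as the reference for red signal. Test compounds were dispensed into serum-containing MEM (10% FBS) without cells, and plates were read at 540/590 nm.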
The nature of assay [18]: qHTS assay to test for compound auto fluorescence at 460 nm (blue) in HepG2 cell free culture (AID 720685). Summed up:
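Cell-free plates of MEM plus 10% FBS received 23 nL compound or DMSO vehicle; blue-channel (405/460 nm) intensity scored against triamterene as reference fluorophore.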

Assay [19] can be described thus: qHTS assay to test for compound auto fluorescence at 460 nm (blue) in HepG2 cells (AID 720687). An outline of the steps: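 HepG2 cells in MEM with 10% FBS, attached overnight at 37 C, were exposed to compound or DMSO for 1 hr at 37 C, 5% CO2. Blue fluorescence was read at 405/460 nm, with triamterene as reference fluorophore.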
Assay [20] in a line: qHTS assay for small molecules that induce genotoxicity in human embryonic kidney cells expressing luciferase-tagged ATAD5 (AID 651632). Also: nearly all actives have a fitted effect of over 15% in size. An outline of the steps: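 DMSO vehicle served as the control. HEK293T reporter cells, 16 hr at 37C, then 30 min Amplite at room temperature; ATAD5 induction is measured as luciferase activity.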

Values without a mark were called inactive. Results filed as inconclusive are left out. Activity calls are given as the source filed them. Unless noted, calls follow the shape of the dose curve; as a rule, active = well fitted curve in the direction sought with a large enough effect in the repeat runs; inconclusive = weak or mixed curves; inactive = no such curve, though single readings can be large; an effect the other way counts as inactive or inconclusive.

Among the data in PubChem BioAssay (Tox21) are Potency and outcome values, retold here.

`NC(=O)Cc1cccc(C(=O)c2ccccc2)c1N`: the Potency result in [1], in [2], in assay [3], in assay [4], in assay [5] and in assay [14] was “inactive” in each case. Besides, in assay [15], the Potency result was “inactive”. In addition, the result in [6], in [7], in assay [8], in assay [9], in [10] and in assay [11] was inactive. For the same compound, the outcome in assay [12] and in [13] was inactive.
With `CC(C)NCC(O)COc1ccc(CCOCC2CC2)cc1` (stereo not given), the Potency entry in assay [1], in [2], in [3], in assay [5], in assay [14] and in assay [15] was “inactive” each time. Besides, the compound was classed as inactive in [6], in [7], in [8], in [16], in assay [9] and in [10]. For the same compound, the compound was called inactive in assay [11], in assay [12], in [17], in [18] and in assay [19].
Take `O=[N+]([O-])c1nccn1CO[C@@H](CO)[C@H](O)CO`: the Potency result in assay [20], in [2], in assay [3], in [4], in assay [5] and in [14] was “inactive” each time. For the same compound, the Potency result in assay [15] is “inactive”. Further, the call in assay [6], in assay [7], in assay [8], in assay [9], in [11] and in assay [12] was inactive. Further, the compound was classed as inactive in [18], in [13] and in [19].
Consider `CC(C)=CCCC(C)CCOC=O` (stereo not given), for which the Potency entry in [20], in assay [2], in assay [14] and in assay [15] was “inactive” each time. Further, in assay [3], the Potency is 54.5 µM (active). Also, the call in assay [6], in assay [7], in assay [8], in assay [16], in [9] and in [10] was inactive. Also, the call in assay [11], in assay [12], in [18] and in assay [13] was inactive.
For `O=C(O)[C@@H]1CSCN1`, the Potency result in assay [20], in assay [2], in assay [3], in assay [4], in [5] and in [14] was “inactive” in each case. Also, in assay [15], the Potency entry is “inactive”. The compound was classed as inactive in [6], in assay [8], in assay [16], in assay [9], in assay [10] and in [11]. In addition, the call in assay [12], in assay [13] and in assay [19] was inactive.
Regarding `Cc1ccc([N+](=O)[O-])c(N)c1`, the Potency entry in [20], in assay [2], in assay [3], in assay [4] and in [14] was “inactive” each time. Moreover, the outcome in assay [6], in assay [8], in assay [16], in [10], in assay [11] and in [17] was inactive. For the same compound, the result in assay [18], in [13] and in assay [19] was inactive.
Take `CCCCC(CC)COC(=O)COc1cc(Cl)c(Cl)cc1Cl` (stereo not given): the Potency result in assay [20], in [2], in assay [3], in [14] and in assay [15] was “inactive” in each case. For the same compound, the call in [6], in assay [7], in assay [8], in assay [16], in [9] and in assay [10] was inactive. Also, the call in assay [11], in [18] and in [13] was inactive.
As to `CCOc1ccc(NC(N)=O)cc1`, the Potency entry in [20], in assay [2], in [3], in assay [4], in [14] and in assay [15] was “inactive” throughout. The call in assay [6], in assay [7], in [8], in assay [16], in assay [9] and in assay [10] was inactive. Moreover, the compound was classed as inactive in assay [11], in assay [12], in [17], in [18], in [13] and in assay [19].
